Results reported in PubChem BioAssay (NCATS).
Records with an inconclusive call do not appear. Where a call stands in place of a potency, no number is given. Activity calls are given as the source filed them. The call rests on the fitted dose curve; in most records, active means well fitted inhibition curve with a large enough effect; inconclusive means small, poorly fitted or top-dose-only effect; inactive means flat fitted curve, though single readings scatter. Bridge positions count the residues as written; N and C are the ends. Square brackets hold non-standard residues; d marks the D form. Peptide text beside a SMILES is read from it. * marks the point of attachment. Octanoyl(6-Me) = CCC(C)CCCCC(=O)*; pGlu = O=C1CC[C@@H](C(=O)O)N1; Dab = NCC[CH](N)C(=O)O
Potency means the concentration at half of the fitted maximal effect.

What follows are molecules tested against Luciferin 4-monooxygenase (Photinus pyralis) (UniProt P08659) (assay: Biochemical firefly luciferase enzyme assay for NPC (AID 624030; further: nearly all actives have a fitted effect of over 70% in size)). Settings: purified P. pyralis luciferase, luminescence, 5 min; series mostly up to 58.6 µM.
Chain of Luciferin 4-monooxygenase (Photinus pyralis) (P08659 whole entry, looked up): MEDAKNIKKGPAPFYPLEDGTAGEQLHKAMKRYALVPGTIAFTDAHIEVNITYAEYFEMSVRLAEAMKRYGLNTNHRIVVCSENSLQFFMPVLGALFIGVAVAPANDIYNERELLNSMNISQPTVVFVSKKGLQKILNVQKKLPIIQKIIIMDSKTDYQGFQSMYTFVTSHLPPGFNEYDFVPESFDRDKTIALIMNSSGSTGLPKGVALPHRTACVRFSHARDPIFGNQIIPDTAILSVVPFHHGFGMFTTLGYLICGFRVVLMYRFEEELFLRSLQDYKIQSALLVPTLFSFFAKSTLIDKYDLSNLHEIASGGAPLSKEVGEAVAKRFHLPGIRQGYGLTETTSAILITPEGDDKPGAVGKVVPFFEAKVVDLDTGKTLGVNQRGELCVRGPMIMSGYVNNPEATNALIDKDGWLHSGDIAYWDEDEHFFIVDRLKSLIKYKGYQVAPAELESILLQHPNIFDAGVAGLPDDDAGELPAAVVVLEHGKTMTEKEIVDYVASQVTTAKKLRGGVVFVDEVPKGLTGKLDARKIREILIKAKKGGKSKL
Source text: Charcot-Marie-Tooth-Association [CMTA] National Center for Advancing Translational Sciences [NCATS] Charcot-Marie-Tooth (CMT) disease was first characterized by Jean-Martin Charcot and Pierre Marie in France and, independently, by Howard Henry Tooth in England in 1886. CMT is one of the most common inherited neurological diseases, affecting approximately 1 in 2,500 Americans. […] The most prevalent type of CMT is known as CMT1A and caused by a duplication of the PMP22 gene which leads to over-expression of this protein. PMP22 is a glycosylated intrinsic membrane protein accounting for 2-5% of the myelin protein content, and its over-expression results in demyelination and subsequently axonal loss. A pair of cellular transcription-based assays was developed in the S16 rat Schwann cell lines (Hai, M., et al., 2002) stably transfected with orthogonal reporters - firefly luciferase (Fluc) and beta-lactamase (beta-Lac) - whose expression is driven by an intronic regulatory element of the PMP22 gene (Jones, E.A., et al., 2011) to recapitulate endogenous expression of PMP22. A comprehensive library of approved drugs, the NCGC Pharmaceutical Collection (Huang, R., et al., 2011), was screened in the cross-validating platform of the orthogonal reporter assays to identify drug modulators inhibitory towards PMP22 expression. A set of counter-screens was devised to address non-specific activity of the library. An ATP-dependent CellTiter-Glo assay (developed by Promega Corp) was utilized to control cell viability. In addition, biochemical Fluc enzyme assay was performed to assess direct inhibition of the Fluc enzymatic activity. References Hai, M., Muja, N., DeVries, G.H., Quarles, R.H. and Patel, P.I. Comparative analysis of Schwann cell lines as model systems for myelin gene transcription studies. J Neurosci Res, 2002. 69(4): pp 497-508 Huang, R., Southall, N., Wang, Y., Yasgar A., Shinn P., Jadhav, A. , Nguyen, D.-T. and Austin, C.P., The NCGC pharmaceutical collection: a comprehensive resource of clinically approved drugs enabling repurposing and chemical genomics. Sci Transl Med, 2011. 3(80): p. 80ps16.
Compounds were transferred to the plates in 23nl, and one microliter/well luciferase enzyme-buffer solution (10 nM P. pyralis luciferase and 50 mM Tris Acetate final concentrations) was dispensed yielding a final reaction volume of […]. Luciferase luminescence was measured by a ViewLux plate reader within 5 minutes of enzyme-buffer addition. The % activity was determined by normalizing to the average readings of PTC124 (a positive control) relative to DMSO (0% Activity). The concentration-effect curves were then classified based on curve quality (r2), response magnitude and degree of measured activity.
With `N=C(N)c1ccc(OCCCOc2ccc(C(=N)N)cc2Br)c(Br)c1` the Potency was “inactive”.
For `CCC(=O)O[C@@H](OP(=O)(CCCCc1ccccc1)CC(=O)N1C[C@H](C2CCCCC2)C[C@H]1C(=O)O)C(C)C` (stereo partly specified), the Potency was “inactive”.
`CCN1/C(=C/C=C/C=C/c2sc3ccccc3[n+]2CC)Sc2ccccc21` was tested, and the Potency was 32.2 µM (active).
`CCC(C)n1ncn(-c2ccc(N3CCN(c4ccc(OCC5COC(Cn6cncn6)(c6ccc(Cl)cc6Cl)O5)cc4)CC3)cc2)c1=O` (stereo unspecified) was tested, and the Potency was “inactive”.
For `CCCCCCCCCCCCCCCC(=O)OCC(O)C1OC(=O)C(O)=C1O` (stereo unspecified), the Potency was “inactive”.
With `CC(C)CN(C[C@@H](O)[C@H](Cc1ccccc1)NC(=O)O[C@H]1CCOC1)S(=O)(=O)c1ccc(N)cc1` the Potency was “inactive”.
`C1OCOCO1` was tested, and the Potency was “inactive”.
For `CCC(C)CCCCC(=O)NC(CCN)C(=O)NC(C(=O)NC(CCN)C(=O)NC1CCNC(=O)C(C(C)O)NC(=O)C(CCN)NC(=O)C(CCN)NC(=O)C(CC(C)C)NC(=O)C(Cc2ccccc2)NC(=O)C(CCN)NC1=O)C(C)O` (stereo unspecified) ({Octanoyl(6-Me)}-[Dab]T[Dab][Dab][Dab]FL[Dab][Dab]T; lactam 4-C; configuration not given here), the Potency was “inactive”.
With `O=C(O)c1cc(O)c2c(c1)[C@H]([C@H]1c3cc(C(=O)O)cc(O)c3C(=O)c3c(O[C@@H]4OC(CO)C(O)C(O)C4O)cccc31)c1cccc(O[C@@H]3OC(CO)C(O)C(O)C3O)c1C2=O` (stereo partly specified) the Potency was 16.1 µM (active).
`C/C=C\c1ccc(OC)cc1` was tested, and the Potency was “inactive”.
With `CCNC(=O)[C@H]1CCCN1C(=O)[C@H](CCCN=C(N)N)NC(=O)[C@H](CC(C)C)NC(=O)[C@H](CC(C)C)NC(=O)[C@@H](Cc1ccc(O)cc1)NC(=O)[C@H](CO)NC(=O)[C@@H](Cc1c[nH]c2ccccc12)NC(=O)[C@H](Cc1cnc[nH]1)NC(=O)[C@@H]1CCC(=O)N1` ([pGlu]H[dW]S[dY]LLR[dP]-NHEt) the Potency was “inactive”.
`CC(=O)O[C@@]12CO[C@@H]1C[C@H](O)[C@@]1(C)C(=O)[C@H](O)C3=C(C)[C@@H](OC(=O)C(O)[C@@H](NC(=O)OC(C)(C)C)c4ccccc4)C[C@@](O)([C@@H](OC(=O)c4ccccc4)[C@H]21)C3(C)C` (stereo partly specified) was tested, and the Potency was “inactive”.
For `CC1CCC(C(C)C)C(OC(=O)c2ccccc2O)C1` (stereo unspecified), the Potency was “inactive”.
In the case of `COc1cc([C@@H]2c3cc4c(cc3[C@@H](O[C@@H]3O[C@@H]5CO[C@@H](C)O[C@H]5[C@H](O)[C@H]3O)[C@H]3COC(=O)[C@H]23)OCO4)cc(OC)c1OP(=O)(O)O`, the Potency is reported as “inactive”.
In the case of `CO/N=C(/C(=O)N[C@@H]1C(=O)N2C(C(=O)O)=CCS[C@H]12)c1csc(N)n1`, the Potency is reported as “inactive”.
`CC(C)(CO)C(O)C(=O)NCCCC(=O)O` (stereo unspecified) was tested, and the Potency was “inactive”.
In the case of `CN(C)CCCCCCN(C)C`, the Potency is reported as “inactive”.
`CO/N=C(/C(=O)N[C@@H]1C(=O)N2C(C(=O)OC(C)OC(C)=O)=C(COC(N)=O)CS[C@H]12)c1ccco1` (stereo partly specified) was tested, and the Potency was “inactive”.
For `CN1CC[C@H](CN2c3ccccc3Sc3ccccc32)C1`, the Potency was “inactive”.
In the case of `NCCCC(N)C(=O)O` (stereo unspecified), the Potency is reported as “inactive”.
With `CC(=O)OC1CC2CCC1(C)C2(C)C` (stereo unspecified) the Potency was “inactive”.
For `CC(C)CN(C[C@@H](OP(=O)(O)O)[C@H](Cc1ccccc1)NC(=O)O[C@@H]1CCOC1)S(=O)(=O)c1ccc(N)cc1`, the Potency was “inactive”.
In the case of `Nc1nc(Cl)nc2c1ncn2C1CC(O)C(CO)O1` (stereo unspecified), the Potency is reported as “inactive”.
`CO[C@@H]1[C@@H](OC2OC(C)C(OC3CC(C)(O)C(OC(=O)CC(C)C)C(C)O3)C(N(C)C)C2O)[C@@H](CC=O)C[C@@H](C)C(=O)/C=C\C2O[C@H]2C[C@@H](C)OC(=O)C[C@H]1OC(C)=O` (stereo partly specified) was tested, and the Potency was “inactive”.
In the case of `Cc1cc(CC(C)CC(C)(C)C)n(O)c(=O)c1` (stereo unspecified), the Potency is reported as “inactive”.
With `S=C1NC=NC2N=CNC12` (stereo unspecified) the Potency was “inactive”.
In the case of `CC1(C)S[C@@H]2[C@H](NC(=O)COc3ccccc3)C(=O)N2[C@H]1C(=O)O`, the Potency is reported as “inactive”.
With `O=NCc1ccc([N+](=O)[O-])o1` the Potency was “inactive”.
For `C=C[C@]1(C)C[C@@H](OC(=O)CSCCN(CC)CC)[C@]2(C)C(C)CC[C@]3(CCC(=O)[C@H]32)[C@@H](C)[C@@H]1O` (stereo partly specified), the Potency was “inactive”.
`CC/C=C(\C(=O)N[C@H]1C(=O)N2C(C(=O)OCOC(=O)C(C)(C)C)=C(COC(N)=O)CS[C@H]12)c1csc(N)n1` was tested, and the Potency was “inactive”.
In the case of `CC(C)CC(NC(=O)CNC(=O)C(Cc1ccc(O)cc1)NC(=O)C(CO)NC(=O)C(Cc1c[nH]c2ccccc12)NC(=O)C(Cc1cnc[nH]1)NC(=O)C1CCC(=O)N1)C(=O)NC(CCCN=C(N)N)C(=O)N1CCCC1C(=O)NCC(N)=O` (stereo unspecified), the Potency is reported as “inactive”.
